Bioassay records: PubChem, National Center for Advancing Translational Sciences (NCATS)
Compounds with a hit are over-represented: about 8.2% of the library has one in this group of screens.
ELG1 DNA repair: ELG1-dependent DNA repair inhibition. Potency, µM (highest dose often 46.1 µM), without a hit: top-dose activity change, negative = inhibition, hits mostly inhibitors. AID 504467. HEK293T ELG1-luciferase reporter, luminescence, 16 h; DNA damage induced by 5-fluorouridine. 330,000 tested, 2.3% active; further: on the % scale 0 is the no-effect control and ±100 the full control effect; nearly all actives have a fitted effect of over 55% in size
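Step one: seed 2,000 cells per well. Step two: pin-transfer compound or DMSO alongside 5-fluorouridine. Step three: incubate 16 hr, 37 °C, 5% CO2. Step four: add ONE-Glo, wait 30 min, read luminescence.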
MCF10A rereplic: induces DNA re-replication in MCF 10a normal breast cells; MCF 10A DNA re-replication, Hoechst nuclear intensity, 48 h; Potency, µM (highest dose often 46.1 µM), for the others: top-dose activity, positive = re-replication, actives largely listed as activators; 350,000 tested, 2.9% active; further: % of control where 0% means no effect; nearly all actives have a fitted effect of over 50% in size
SW480 rereplic: inducers of DNA re-replication in SW480 colon cancer cells; SW480 DNA re-replication, Hoechst DNA content imaging, 48 h; Potency, µM (top dose mostly 46.1 µM), for the others: at the top dose re-replication activation, actives largely listed as activators; 340,000 tested, 1.8% active; AID 624297; further: % of control where 0% means no effect; nearly all actives have a fitted effect of over 55% in size
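Treated cells incubate 48 hr (37 C, 5% CO2), are stained 40 min with Hoechst, and nuclear fluorescence is enumerated; a rise in nuclei with high DNA signal marks re-replication.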
KB-3-1 cytotox: kills parental KB-3-1 adenocarcinoma cells; 400,000 tested, 1.4% active; KB-3-1 viability, CellTiter-Glo ATP luminescence, 72 h; Potency, µM (series often up to 46.1 µM), actives largely listed as cytotoxic; AID 1347075; further: on the % scale 0 is the no-effect control and ±100 the full control effect; nearly all actives have a fitted effect of over 60% in size
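KB-3-1 parental drug-naive adenocarcinoma cells in DMEM/10% FBS, incubated 72 h at 37 C with pin-transferred compounds across a concentration series. Viability by CellTiter-Glo luminescence; concentration-response curves fitted after normalization.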
KB-V1 cytotox: KB-V1 MDR subline cytotoxicity; Potency, µM (titrated, usually from 46.1 µM), actives largely listed as cytotoxic; KB-V1 MDR cells viability, CellTiter-Glo, 72 h; 400,000 tested, 3.4% active; AID 1347076; further: on the % scale 0 is the no-effect control and ±100 the full control effect; nearly all actives have a fitted effect of over 60% in size
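Drug-selected KB-V1 cells, grown in DMEM lacking phenol red with 10% FBS, receive compound titrations; after three days at 37 degrees C, surviving cell ATP is quantified by CellTiter-Glo luminescence and responses normalized and curve-fitted.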
Active calls of the source: *; i = inactive; ? = inconclusive; nt = no result given. The call rests on the fitted dose curve; in most records, active means well fitted curve in the direction sought with a large enough effect; inconclusive means small, poorly fitted or top-dose-only effect, or another doubt; inactive means no such curve, though single readings can be large; an effect the other way counts as inactive or inconclusive. Potency means the concentration at half of the fitted maximal effect.

SMILES	ELG1 DNA repair	MCF10A rereplic	SW480 rereplic	KB-3-1 cytotox	KB-V1 cytotox
O=C(N/N=C\C=C\c1ccc([N+](=O)[O-])o1)c1cccs1	-2%	8.2µM*	12µM*	i	i
O=C1C=C(c2ccccc2)CO1	nt	-2%	-8%	i	i
O=C(CN1CCN(c2ccc(O)cc2)CC1)Nc1cc(S(=O)(=O)N2CCCCC2)ccc1Cl	16µM*	6%	-1%	i	8.2µM*
O=C(CCCn1c2ccccc2c(=O)c2ccccc21)Nc1ccc(F)cc1Cl	nt	nt	nt	i	i
O=C(Nc1cc([N+](=O)[O-])ccc1N1CCOCC1)c1cccs1	-2%	-1%	9%	i	i
COc1ccccc1CC(=O)N1CCN(C(=O)c2ccco2)CC1	4%	0%	-6%	i	i
O=C(OCC(=O)c1ccccc1Cl)C1=NN(c2ccccc2)C(=O)CC1	?	-1%	-8%	i	i
C#CCNC(=O)C[C@@H]1C[C@@]2(C(=O)OC)CC(C)(C)CC=C2N(CCCCCCCC)C1=O	nt	nt	nt	i	?
CCCC[n+]1c(/C=C/c2ccc(N(C)C)cc2)sc2ccccc21	nt	nt	nt	1.8µM*	i
O=C(Nc1ccccc1)N1CCN(c2ccc(C(F)(F)F)cn2)CC1	21µM*	1%	-5%	?	8.2µM*
COCCCNC(=O)c1c(N)n(-c2ccc(S(N)(=O)=O)cc2)c2nc3ccccc3nc12	11%	7.3µM*	9.2µM*	i	i
CC(=O)c1c(C)oc2ccc(N(C(=O)c3ccncc3)S(=O)(=O)c3ccc(C)cc3C)cc12	nt	nt	nt	?	23µM*
CN(C)C(=O)c1cc(C(=O)c2ccccc2C(F)(F)F)c[nH]1	6.5µM*	14%	-8%	?	i
Cc1ccc(NC(=O)Nc2ccccc2F)cc1S(=O)(=O)N1CCOCC1	21µM*	4%	-10%	i	i
Cc1cc(C)cc(N(CCC#N)C(=O)COC(=O)CCc2c[nH]c3ccccc23)c1	-5%	-1%	-3%	i	21µM*
CCc1ccc(N(C)S(=O)(=O)c2ccc3[nH]cc(C(=O)NCC4CCCO4)c(=O)c3c2)cc1 (stereo unspecified)	nt	nt	nt	i	i
Cc1cccc(NC(=O)c2cc(NC(=O)c3ccco3)ccc2N2CCCCC2)c1	19%	12µM*	16%	i	i
CC(=O)NS(=O)(=O)c1cccnc1Nc1cccc(Cl)c1	3%	-1%	-5%	i	i
CCCc1nnc(NC(=O)c2nc(S(=O)(=O)Cc3cccc(C)c3)ncc2Cl)s1	?	?	?	i	i
COc1ccc(Br)cc1C(C[N+](=O)[O-])c1c(N)n(C)c(=O)n(C)c1=O (stereo unspecified)	14%	?	3%	?	?
O=C1C(=O)c2ccccc2C(O)=C1CC=C(Cl)Cl	nt	-1%	3%	15µM*	3.7µM*
COC(=O)[C@H]1C[C@@]2(O)CN(S(=O)(=O)c3ccc(C)cc3)C[C@@]2(OC(=O)NC2CCCC2)C[C@H]1C(=O)OC	nt	nt	nt	i	i
Cc1ncc([N+](=O)[O-])n1CC(=O)Nc1ccccc1Cl	nt	nt	nt	i	i
O=C(/C=C/c1ccc([N+](=O)[O-])s1)N1CCN(c2ccccc2)CC1	0%	?	27%	i	i
O=C(CC1CC2CCC1C2)Nc1nc(-c2ccccn2)cs1 (stereo unspecified)	21µM*	?	5%	?	?
SMILES	ELG1 DNA repair	MCF10A rereplic	SW480 rereplic	KB-3-1 cytotox	KB-V1 cytotox
COc1cc(OC)cc(-c2c(Sc3ccccc3)c3cc(-c4ccc(SC)cc4)ccc3n2C)c1	nt	nt	nt	i	i
COc1cccc(-c2c(-c3ccccc3OC)ncn2Cc2cccc(-c3ccccc3)c2)c1	nt	nt	nt	?	13µM*
Cc1n[nH]c(C)c1N=Nc1ccc(Br)cc1	19%	?	-14%	16µM*	?
NC(=S)N/N=C/c1ccccc1	17%	3%	3%	i	i
CCOC(=O)c1nnn(-c2nonc2-n2cccc2)c1CN1CCC(C)CC1	11%	26µM*	?	i	i
CCOc1ccccc1NC(=O)c1nc(SCc2ccccc2F)ncc1Cl	nt	nt	nt	i	i
COc1cc(Cl)ccc1NC(=O)COc1ccccc1C(=O)N1CCN(c2ccc(O)cc2)CC1	13µM*	-4%	19%	i	?
Cc1ccc(C(=O)NCCNC(=O)COc2ccccc2Cl)cn1	-3%	3%	-10%	i	i
COc1cccc(COc2ccccc2C2Nc3ccc(Br)cc3C(=O)N2NC(=O)c2ccncc2)c1 (stereo unspecified)	7%	22%	?	?	8.2µM*
Cc1onc(-c2ccccc2Cl)c1C(=O)OCC(=O)Nc1cccc(S(=O)(=O)N(C)C)c1	16µM*	12%	9%	?	8.2µM*
Cc1cc(C)cc(NC(=O)[C@H](Cc2c[nH]c3ccccc23)NC(=O)[C@@H]2Cc3ccccc3CN2)c1	-6%	21µM*	18µM*	i	?
Cc1ccc(S(=O)(=O)NCCC(=O)Nc2ccc(Cl)c(Cl)c2)cc1C	-9%	16%	0%	i	?
Cc1ccc2nc(NC(=O)c3ccc(S(=O)(=O)N4CCCc5ccccc54)cc3)sc2c1	?	16µM*	?	i	i
Cn1cc(S(=O)(=O)N2CCCCCC2)cc1C(=O)N1CCN(c2cccc(C(F)(F)F)c2)CC1	nt	nt	nt	?	21µM*
COc1ccc(NC(=O)Cc2ccsc2)cc1S(=O)(=O)N1CCCCC1	-9%	-3%	0%	i	21µM*
CNC(=S)N1N=C(c2ccc(C)cc2)CC1c1cc(OC)ccc1OC (stereo unspecified)	-5%	?	?	12µM*	?
N#Cc1nc(/C=C/c2ccccc2)oc1NCCCN1CCOCC1	?	23µM*	?	i	?
CCC(C)NCC(=O)Nc1ccc(-c2nc3cc(NC(=O)CNC(C)CC)ccc3o2)cc1 (stereo unspecified)	-5%	17%	?	?	?
OC(c1ccccc1)c1ncc(-c2cccc(OCc3ccccc3)c2)[nH]1 (stereo unspecified)	nt	nt	nt	i	i
CC1CC(C)CN(C(=O)CN2C(=O)NC(c3ccccc3)(c3ccccc3)C2=O)C1 (stereo unspecified)	-3%	4%	2%	i	i
